Here are results for 14 sequences from the supplement of paper PMC10681739.

Assay [1] has as its target T1, ETS1 (UniProt P14921).
T1 sequence: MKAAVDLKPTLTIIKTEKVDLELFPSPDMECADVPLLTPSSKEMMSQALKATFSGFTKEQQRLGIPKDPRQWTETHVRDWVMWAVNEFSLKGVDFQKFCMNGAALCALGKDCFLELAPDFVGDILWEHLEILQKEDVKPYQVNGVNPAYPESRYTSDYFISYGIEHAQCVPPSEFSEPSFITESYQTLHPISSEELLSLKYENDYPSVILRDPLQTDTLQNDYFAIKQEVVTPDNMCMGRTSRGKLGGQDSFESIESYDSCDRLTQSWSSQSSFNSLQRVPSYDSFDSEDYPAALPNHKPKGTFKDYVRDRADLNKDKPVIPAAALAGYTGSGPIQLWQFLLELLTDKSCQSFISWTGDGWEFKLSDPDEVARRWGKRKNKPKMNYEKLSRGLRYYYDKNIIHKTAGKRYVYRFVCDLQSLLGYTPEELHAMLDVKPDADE
The assay is described as follows: ETS1 binding intensity (PBM fluorescence), ETS1 alone (arbitrary fluorescence units); higher = stronger binding. The following applies: ETS1 concentration 1 nM; RUNX1 concentration 0 nM.

For assay [2], the target named is RUNX1 (UniProt Q01196). Kind of assay: RUNX1 binding intensity (PBM fluorescence), RUNX1 alone (arbitrary fluorescence units); higher = stronger binding. The following applies: RUNX1 concentration 2 nM; ETS1 concentration 0 nM. The procedure:
(§1)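 Cooperative gcPBM on 36-bp genomic probes with neighbouring ETS1 and RUNX1 sites. Recombinant human RUNX1 (2 nM) was incubated alone or with ETS1 (25 nM) and detected with anti-RUNX1 antibody plus Alexa488 secondary. Values are medians over 4 replicate spots; the RUNX1+ETS1 data were normalised to the RUNX1-only data. The probes sit in constant array flanks that are not printed.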

In assay [3] the target is T1, ETS1. The assay is described as follows: ETS1 binding intensity (PBM fluorescence) in presence of RUNX1, normalised to ETS1-only experiment (arbitrary fluorescence units); higher = stronger binding. The settings on record: ETS1 concentration 1 nM; RUNX1 concentration 25 nM.
Assay [4] has as its target RUNX1 (UniProt Q01196). The assay is described as follows: RUNX1 binding intensity (PBM fluorescence) in presence of ETS1, normalised to RUNX1-only experiment (arbitrary fluorescence units); higher = stronger binding. The settings on record: RUNX1 concentration 2 nM; ETS1 concentration 25 nM. The procedure: as §1
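Wherever RUNX1 binding intensity (PBM fluorescence) in presence of ETS1, normalised to RUNX1-only experiment is given: Full-length recombinant human ETS1 or RUNX1 bound to double-stranded 36-bp genomic probes on microarrays, detected by protein-specific primary antibody and Alexa488 secondary, spot fluorescence as median of four replicate spots.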
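Wherever RUNX1 binding intensity (PBM fluorescence), RUNX1 alone is given: Full-length recombinant human RUNX1 bound to double-stranded 36-bp genomic probes on a high-density microarray, scored as Alexa488 fluorescence per spot via anti-RUNX1 antibody, median of four replicate spots.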

Chain of RUNX1 (Q01196 whole entry): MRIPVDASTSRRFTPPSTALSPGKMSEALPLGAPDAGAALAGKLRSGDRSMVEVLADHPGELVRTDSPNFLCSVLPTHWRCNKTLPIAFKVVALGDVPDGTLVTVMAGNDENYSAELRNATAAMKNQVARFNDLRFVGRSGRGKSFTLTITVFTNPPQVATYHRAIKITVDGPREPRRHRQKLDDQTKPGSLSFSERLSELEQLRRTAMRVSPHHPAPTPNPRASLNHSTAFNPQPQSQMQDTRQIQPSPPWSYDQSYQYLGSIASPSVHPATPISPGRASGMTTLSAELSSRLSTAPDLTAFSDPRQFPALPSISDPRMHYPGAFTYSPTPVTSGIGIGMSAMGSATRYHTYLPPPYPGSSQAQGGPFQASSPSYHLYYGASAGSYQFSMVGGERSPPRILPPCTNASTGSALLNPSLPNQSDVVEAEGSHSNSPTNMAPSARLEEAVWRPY

For the sequence GACACCCCACACCGGAAACCTCAGACAGTCCTCAGC, the ETS1 binding intensity in assay [1] came out at 4120; in assay [3], 4680. The RUNX1 binding intensity in assay [2] is 1170; in assay [4] it was 2900.

Take GGCTGGGGCGGTATCCTGTGGTCTTACTCTGGTGAC: the ETS1 binding intensity turned out to be 445 in assay [1] and 437 in assay [3]. The values for the RUNX1 binding intensity in assay [2] and in assay [4] were 1520 and 2620, respectively.

With AGCTCCCCTCCCCGGAAACTTGACCACCTAGCCCAG, the ETS1 binding intensity worked out at 1510 in assay [1] and 1660 in assay [3]. Also, the RUNX1 binding intensity came out at 875 in assay [2] and 813 in assay [4].

Consider TCTTTAAAACCCGGAAGTTCCTGTGGTTCATACGCT, for which the ETS1 binding intensity was determined as 8500 in assay [1] and 16500 in assay [3]. For the same sequence, the RUNX1 binding intensity came to 978 in assay [2] and 1940 in assay [4].

Consider GCCCCGGAAGTGGCCCGGCTGTTGGCCGCAGCGGGA, for which the ETS1 binding intensity worked out at 2810 in assay [1] and 3480 in assay [3]. Further, the RUNX1 binding intensity in assay [2] was 667; in assay [4], 1710.

Turning to CCTCACTAACATCCTGTTGAGGTGTCCCACAAACCA, the ETS1 binding intensity in assay [1] is 1110; in assay [3] it was 1090. For the same sequence, the RUNX1 binding intensity in assay [2] worked out at 801; in assay [4] it was 1490.

On to TGCCTCCTCGTCACAGGATGTGGTCGCTGCACCCTG, for which the ETS1 binding intensity is 5200 in assay [1] and 16000 in assay [3]. The RUNX1 binding intensity came out at 788 in assay [2] and 1700 in assay [4].

Regarding TGTGTAAGAGGAAACACCAAAACCACAAATATGAAA, the ETS1 binding intensity amounted to 736 in assay [1] and 3280 in assay [3]. Further, the RUNX1 binding intensity in assay [2] amounted to 2080; in assay [4], 3530.

Turning to AGCGCTTCCTGGCTCCGGCCCCGCCCCTGCGGTCGG, the ETS1 binding intensity was determined as 484 in assay [1] and 1110 in assay [3]. Also, the RUNX1 binding intensity in assay [2] worked out at 942; in assay [4] it was 1880.

For TGCAGCCTATTTCCTCTAACCCGCAGATCCACTATG, the figures for the ETS1 binding intensity in assay [1] and in assay [3] were 536 and 728, respectively. For the same sequence, the RUNX1 binding intensity in assay [2] turned out to be 1470; in assay [4], 2250.

Consider TGCAGCTATGGCCGGAAGCCTGTGGGTGTGGGAGGA, for which the ETS1 binding intensity in assay [1] stood at 4180; in assay [3], 4580. The RUNX1 binding intensity in assay [2] worked out at 726; in assay [4] it was 906.

TGAGCCCTACTTCCGGTGGTGCTGTGGTCTGCCCCT: the ETS1 binding intensity was found to be 10700 in assay [1] and 13200 in assay [3]. The RUNX1 binding intensity in assay [2] is 786; in assay [4] it was 2330.

With TTCTTCACTTCCTTCTCTCCGTGGTTTCGCCATTAG, the ETS1 binding intensity in assay [1] turned out to be 513; in assay [3], 436. Further, the RUNX1 binding intensity in assay [2] is 2260; in assay [4] it was 3130.

With CTAACAGCAGGAAGTGCTTGGTGGTTTAGCACCTCA, the values for the ETS1 binding intensity in assay [1] and in assay [3] were 2990 and 7150, respectively. Further, the RUNX1 binding intensity in assay [2] was 664; in assay [4], 1180.
